Results from the antibiotic and cytotoxicity screens of Wong et al. (2023).
Among all 39,000 compounds or so, about 3,300 (8.5%) were called active. The sample as a whole holds a higher share of actives than the screen did.

system: HepG2; test: cytotoxicity call (relative viability < 0.9); settings: 10 µM

SMILES	cytotoxicity call
CC(=O)N(O)CCCCCNC(=O)CCC(=O)N(O)CCCCCNC(=O)CCC(=O)N(O)CCCCCN	active
C[C@@H]1CN([C@H](C)CO)C(=O)c2cc(NC(=O)Nc3ccc(F)cc3)ccc2O[C@@H](C)CCCCO[C@@H]1CN(C)Cc1ccccc1	inactive
C[C@H](CO)N1C[C@H](C)[C@@H](CN(C)S(=O)(=O)c2ccc(Cl)cc2)Oc2ccc(NC(=O)Nc3cccc4ccccc34)cc2CC1=O	inactive
COc1ccc(C2Sc3ccccc3N(CCN(C)C)C(=O)C2OC(C)=O)cc1.Cl (stereo not drawn)	inactive
O=C1NC2=C(C(=O)OC2)[C@H](c2ccccc2)N1	active
C[C@@H]1CC[C@@]2(OC1)O[C@H]1C[C@H]3[C@H]4C[C@@H](O)[C@H]5C[C@@H](O[C@@H]6O[C@H](CO)[C@H](O[C@@H]7O[C@H](CO)[C@@H](O)[C@H](O[C@@H]8OC[C@@H](O)[C@H](O)[C@H]8O)[C@H]7O[C@@H]7O[C@H](CO)[C@@H](O)[C@H](O)[C@H]7O)[C@H](O)[C@H]6O)CC[C@]5(C)[C@@H]4CC[C@]3(C)[C@H]1[C@@H]2C	active
Cc1ccc(F)c(S(=O)(=O)N2[C@@H]3CC[C@@H](C3)[C@H]2c2nc3cccc(OCc4ccc(F)cc4)c3[nH]2)c1	active
COc1ccc(-c2coc3cc(OC)cc(OC)c3c2=O)cc1	inactive
CN(C)CC(=O)N[C@@H]1CC[C@@H](CCNS(=O)(=O)c2ccccc2)O[C@@H]1CO	active
N=C(N)SCCN1C(=O)c2ccccc2C1=O	inactive
C[C@@H]1CCCCO[C@@H](CN(C)C(=O)Nc2cccc3ccccc23)[C@H](C)CN([C@H](C)CO)C(=O)c2cc(NS(=O)(=O)c3cn(C)cn3)ccc2O1	inactive
Cc1noc(C)c1NC(=O)N(C)C[C@H]1OCCCC[C@H](C)Oc2ccc(NS(=O)(=O)c3ccccc3)cc2C(=O)N([C@@H](C)CO)C[C@H]1C	inactive
C[C@@H]1CN([C@@H](C)CO)C(=O)c2cc(-c3cncnc3)cnc2O[C@@H]1CN(C)C(=O)Nc1ccc2c(c1)OCO2	inactive
C[C@@H]1CCCCO[C@H](CN(C)C(=O)Nc2ccc(C(F)(F)F)cc2)[C@H](C)CN([C@@H](C)CO)C(=O)c2cc(NC(=O)c3ccccc3)ccc2O1	inactive
C[C@H]1CN([C@@H](C)CO)C(=O)c2cc(NC(=O)Nc3cccc4ccccc34)ccc2O[C@@H]1CN(C)Cc1ccc(-c2ccccc2)cc1	active
C[C@@H]1CCCCO[C@H](CN(C)S(=O)(=O)c2ccc(Cl)cc2)[C@@H](C)CN([C@H](C)CO)C(=O)c2cc(NS(=O)(=O)c3ccccc3)ccc2O1	inactive
C[C@@H]1CN([C@H](C)CO)C(=O)c2cc(NS(=O)(=O)c3cn(C)cn3)ccc2O[C@@H]1CN(C)S(=O)(=O)c1cccs1	inactive
CC(=O)c1cc2c(cc1O)OC(C)(C)C=C2	inactive
O=C(C[C@@H]1CC[C@@H]2[C@H](COC[C@@H](O)CN2C(=O)c2ccc3c(c2)OCO3)O1)NCCN1CCCCC1	inactive

SMILES	cytotoxicity call
C[C@@H]1CN([C@@H](C)CO)C(=O)c2cccc(NC(=O)C3CCOCC3)c2O[C@H]1CN(C)S(=O)(=O)c1cn(C)cn1	inactive
Cc1ccc(S(=O)(=O)Nc2ccc3c(c2)C(=O)N([C@H](C)CO)C[C@@H](C)[C@@H](CN(C)Cc2ccc(Cl)c(Cl)c2)OCCCC[C@H](C)O3)cc1	inactive
COc1ccc(NC(=O)Nc2ccc3c(c2)C(=O)N([C@H](C)CO)C[C@@H](C)[C@@H](CN(C)C(=O)c2ccccc2)OCCCC[C@H](C)O3)cc1	inactive
C[C@H]1CN([C@@H](C)CO)C(=O)c2cccc(NC(=O)C3CC3)c2O[C@@H]1CN(C)C(=O)NC1CCCCC1	inactive
C[N+](C)(C)C[C@@H](O)CC(=O)O	inactive
CCS(=O)(=O)NCC[C@H]1CC[C@H](NC(=O)C2CCOCC2)[C@H](CO)O1	inactive
COc1cc(CN)cc(OC)c1OC	inactive
COC(=O)[C@]12CCC(C)(C)C[C@H]1[C@H]1C(=O)C=C3[C@@]4(C)C=C(C#N)C(=O)C(C)(C)[C@@H]4CC[C@@]3(C)[C@]1(C)CC2	active
C[C@H]1CN([C@@H](C)CO)C(=O)Cc2cc(NC(=O)Cc3cn(C)c4ccccc34)ccc2O[C@@H]1CN(C)Cc1ccc(Oc2ccccc2)cc1	inactive
Cc1ccc(S(=O)(=O)N(C)C[C@H]2Oc3ccc(NC(=O)CCCN(C)C)cc3C(=O)N([C@@H](C)CO)C[C@@H]2C)cc1	inactive
COC(=O)C[C@H]1CC[C@H]2[C@H](COc3ccc(NS(=O)(=O)c4ccccc4Cl)cc3C(=O)N2C)O1	inactive
C[C@@H]1CN([C@H](C)CO)C(=O)c2cc(NS(=O)(=O)c3ccc(Cl)cc3)ccc2O[C@H]1CN(C)Cc1ccc(C(F)(F)F)cc1	inactive
C[C@@H]1CN([C@@H](C)CO)C(=O)c2cc(NC(=O)CCCCCC(=O)Nc3ccccc3N)ccc2O[C@H]1CN(C)Cc1ccccc1	active
C[C@@H]1CN([C@@H](C)CO)C(=O)c2cc(NC(=O)CCC(F)(F)F)ccc2O[C@H]1CN(C)C(=O)Nc1ccc(C(F)(F)F)cc1	inactive
CS(=O)(=O)N1CCOC[C@]2(CN(C(=O)c3ccc[nH]3)CCO2)C1	inactive
COc1ccc(NC(=O)N(C)C[C@@H]2OCCCC[C@@H](C)Oc3ccc(NS(=O)(=O)c4ccc(F)cc4)cc3C(=O)N([C@H](C)CO)C[C@H]2C)cc1	inactive
Cc1ccc(S(=O)(=O)N(C)C[C@@H]2Oc3cc(Br)ccc3S(=O)(=O)N([C@H](C)CO)C[C@@H]2C)cc1	inactive
Cc1noc(C)c1NC(=O)N(C)C[C@@H]1OCCCC[C@@H](C)Oc2ccc(NC(=O)NC3CCCCC3)cc2C(=O)N([C@H](C)CO)C[C@H]1C	inactive
O=C(O)CC[C@H]1CCC(=O)N1	inactive
